Test results reported in PubChem BioAssay (Tox21).
Inconclusive results are not listed. The source made the active and inactive calls. Unless noted, the call rests on the fitted dose curve; in most records, active means well fitted curve in the direction sought with a large enough effect in the repeat runs; inconclusive means weak or mixed curves; inactive means no such curve, though single readings can be large; an effect the other way counts as inactive or inconclusive.

Columns and labels:
[1] = target: Thyrotropin-releasing hormone receptor (Homo sapiens) (UniProt P34981); experiment: qHTS assay to identify small molecule agonists of the thyrotropin-releasing hormone receptor (TRHR) signaling pathway (AID 1346891; calls by dose curve; further: series mostly up to about 58 µM)
Chain of Thyrotropin-releasing hormone receptor (Homo sapiens) (P34981 whole entry, looked up): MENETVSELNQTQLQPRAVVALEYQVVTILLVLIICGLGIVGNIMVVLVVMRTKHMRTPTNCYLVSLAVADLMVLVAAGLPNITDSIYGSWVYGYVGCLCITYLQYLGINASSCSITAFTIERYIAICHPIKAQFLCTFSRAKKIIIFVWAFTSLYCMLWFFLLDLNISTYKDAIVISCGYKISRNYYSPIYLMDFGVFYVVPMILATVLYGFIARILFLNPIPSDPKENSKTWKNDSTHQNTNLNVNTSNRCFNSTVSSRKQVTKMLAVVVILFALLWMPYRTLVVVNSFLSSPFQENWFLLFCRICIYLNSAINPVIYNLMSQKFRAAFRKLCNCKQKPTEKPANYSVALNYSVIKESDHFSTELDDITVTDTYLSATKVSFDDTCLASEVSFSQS
Outline: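 Intracellular calcium rise, read as fluorescence every second for 3 min, served as the agonist signal in dye-loaded HEK293 cells expressing TRHR; each compound ran at 15 concentrations in triplicate.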

[2] = Human pregnane X receptor (PXR) small molecule agonists, qHTS cell viability counter screen (AID 1346977); further: nearly all actives have a fitted effect of over 50% in size; further: potency means the concentration at half of the fitted maximal effect
Outline: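 PXR-Luc HepG2, 2,000 cells/well, 5% charcoal-stripped FBS; 5hr settle; cpd 24hr, 37C/5% CO2; CellTiter-Fluor at 23hr, read 1hr later (fluorescence).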

[3] = Caspase-3/7 induction in HepG2 cells by small molecules, qHTS assay (AID 1346978); further: nearly all actives have a fitted effect of over 15% in size
Outline: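 Caspase-3/7 induction was measured by Caspase-Glo 3/7 luminescence (30 min, room temperature) after a 17 hr compound exposure of wild-type HepG2 cells seeded at 2,000 per well and pre-incubated 5 hr.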

[4] = Caspase-3/7 induction in CHO-K1 cells by small molecules, qHTS cell viability counter screen (AID 1346979); further: nearly all actives have a fitted effect of over 35% in size; further: potency means the concentration at half of the fitted maximal effect
Outline: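 Cells (CHO-K1, wild type) are plated at 1,500 per well and incubated 5hr. Test compounds in DMSO are then pinned in, followed by 16hr at 37C and 5% CO2. Viability is read by CellTiter-Fluor fluorescence after 1hr.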

[5] = Caspase-3/7 induction in CHO-K1 cells by small molecules, qHTS assay (AID 1346980); further: nearly all actives have a fitted effect of over 15% in size
Outline: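 Luminescent Caspase-Glo 3/7 read (30min, room temperature) quantified apoptosis induction. Cells were wild-type CHO-K1, treated with compound for 17hr at 37 C and 5% CO2.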

[6] = Caspase-3/7 induction in HepG2 cells by small molecules, qHTS cell viability counter screen (AID 1346981); further: series mostly up to about 92 µM; nearly all actives have a fitted effect of over 30% in size
Outline: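 Steps: seed 2,000 HepG2 cells per well; incubate 5 hr at 37 C; pin-add compounds in DMSO; incubate 16 hr; add CellTiter-Fluor; after 1 hr at 37 C and 5% CO2, read fluorescence.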

[7] = target: Nuclear receptor subfamily 1 group I member 2 (Homo sapiens) (UniProt O75469); experiment: Human pregnane X receptor (PXR) small molecule agonists, qHTS assay (AID 1346982); further: nearly all actives have a fitted effect of over 35% in size; further: potency means the concentration at half of the fitted maximal effect
Chain of Nuclear receptor subfamily 1 group I member 2 (Homo sapiens) (O75469 whole entry, looked up): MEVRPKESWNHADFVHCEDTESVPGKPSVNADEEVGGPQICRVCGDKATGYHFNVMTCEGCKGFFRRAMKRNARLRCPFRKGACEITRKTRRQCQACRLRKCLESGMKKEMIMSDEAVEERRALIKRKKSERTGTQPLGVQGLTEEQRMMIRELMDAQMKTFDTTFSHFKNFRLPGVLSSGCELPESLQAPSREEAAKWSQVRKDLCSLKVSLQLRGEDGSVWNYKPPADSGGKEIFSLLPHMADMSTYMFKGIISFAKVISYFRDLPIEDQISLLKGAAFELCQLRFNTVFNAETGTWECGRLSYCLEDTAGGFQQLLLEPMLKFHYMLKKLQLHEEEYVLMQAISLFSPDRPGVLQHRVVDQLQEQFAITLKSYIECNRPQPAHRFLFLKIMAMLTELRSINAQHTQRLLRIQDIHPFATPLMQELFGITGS
Outline: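 Agonist mode qHTS: PXR-Luc HepG2 cells plated 5 hr before DMSO-dissolved compounds were pinned in, cultured 24 hr at 37 C, 5% CO2; ONE-Glo luminescence readout.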

[8] = target: Cytochrome P450 2D6 (Homo sapiens) (UniProt P10635); experiment: Cytochrome P450 Family 2 Subfamily D Member 6 (CYP2D6) small molecule antagonists: luciferase reporter qHTS assay (AID 1671196); further: nearly all actives have a fitted effect of over 50% in size; further: potency means the concentration at half of the fitted maximal effect; on activity change, negative = inhibition: series mostly up to about 120 µM
Chain of Cytochrome P450 2D6 (Homo sapiens) (P10635 whole entry, looked up): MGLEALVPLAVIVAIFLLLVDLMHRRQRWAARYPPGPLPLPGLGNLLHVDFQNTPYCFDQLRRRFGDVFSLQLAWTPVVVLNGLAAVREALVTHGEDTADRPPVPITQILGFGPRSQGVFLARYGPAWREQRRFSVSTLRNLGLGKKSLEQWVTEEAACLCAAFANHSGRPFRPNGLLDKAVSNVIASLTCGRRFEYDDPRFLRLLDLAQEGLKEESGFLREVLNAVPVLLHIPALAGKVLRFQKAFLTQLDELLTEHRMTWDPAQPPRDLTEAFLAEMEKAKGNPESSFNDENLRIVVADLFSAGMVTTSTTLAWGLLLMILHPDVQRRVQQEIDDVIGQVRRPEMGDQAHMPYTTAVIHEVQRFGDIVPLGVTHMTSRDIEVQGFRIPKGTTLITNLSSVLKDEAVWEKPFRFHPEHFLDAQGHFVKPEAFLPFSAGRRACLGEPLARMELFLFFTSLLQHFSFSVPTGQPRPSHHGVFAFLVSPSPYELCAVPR
Outline: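 P450-Glo format: CYP2D6 converts a proluciferin substrate to luciferin in an NADPH-driven reaction lasting 1 h at room temperature. Light output, proportional to CYP2D6 activity, reflects interference by test chemicals.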

[9] = target: Cytochrome P450 2C19 (Homo sapiens) (UniProt P33261); experiment: Cytochrome P450 Family 2 Subfamily C Member 19 (CYP2C19) small molecule antagonists: luciferase reporter qHTS assay (AID 1671197); further: nearly all actives have a fitted effect of over 65% in size; further: potency means the concentration at half of the fitted maximal effect; on activity change, negative = inhibition: series mostly up to about 120 µM
Chain of Cytochrome P450 2C19 (Homo sapiens) (P33261 whole entry, looked up): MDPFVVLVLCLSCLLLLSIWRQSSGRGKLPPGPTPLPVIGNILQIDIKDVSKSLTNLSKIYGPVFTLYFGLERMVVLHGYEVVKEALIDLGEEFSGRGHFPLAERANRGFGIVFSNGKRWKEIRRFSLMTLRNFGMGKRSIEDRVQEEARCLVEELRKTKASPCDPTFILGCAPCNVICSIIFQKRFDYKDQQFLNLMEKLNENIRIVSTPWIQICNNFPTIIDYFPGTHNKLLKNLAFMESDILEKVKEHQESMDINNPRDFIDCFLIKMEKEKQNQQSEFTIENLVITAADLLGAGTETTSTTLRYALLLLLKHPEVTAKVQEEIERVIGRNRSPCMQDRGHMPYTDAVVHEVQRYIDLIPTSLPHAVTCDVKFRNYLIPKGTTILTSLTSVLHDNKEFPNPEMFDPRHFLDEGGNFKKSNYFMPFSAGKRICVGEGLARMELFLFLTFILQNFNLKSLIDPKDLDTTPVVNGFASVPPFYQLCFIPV
Outline: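 P450-Glo CYP2C19 system: enzyme-substrate mix with compound 10 min at room temperature, then NADPH regeneration solution, 1 h at 37C. Proluciferin-to-luciferin conversion detected by luminescence after 20 min with detection reagent; ketoconazole as positive control.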

[10] = target: Cytochrome P450 1A2 (Homo sapiens) (UniProt P05177); experiment: Cytochrome P450 Family 1 Subfamily A Member 2 (CYP1A2) small molecule antagonists: luciferase reporter qHTS assay (AID 1671199); further: nearly all actives have a fitted effect of over 50% in size; further: potency means the concentration at half of the fitted maximal effect; on activity change, negative = inhibition: series mostly up to about 120 µM
Chain of Cytochrome P450 1A2 (Homo sapiens) (P05177 whole entry, looked up): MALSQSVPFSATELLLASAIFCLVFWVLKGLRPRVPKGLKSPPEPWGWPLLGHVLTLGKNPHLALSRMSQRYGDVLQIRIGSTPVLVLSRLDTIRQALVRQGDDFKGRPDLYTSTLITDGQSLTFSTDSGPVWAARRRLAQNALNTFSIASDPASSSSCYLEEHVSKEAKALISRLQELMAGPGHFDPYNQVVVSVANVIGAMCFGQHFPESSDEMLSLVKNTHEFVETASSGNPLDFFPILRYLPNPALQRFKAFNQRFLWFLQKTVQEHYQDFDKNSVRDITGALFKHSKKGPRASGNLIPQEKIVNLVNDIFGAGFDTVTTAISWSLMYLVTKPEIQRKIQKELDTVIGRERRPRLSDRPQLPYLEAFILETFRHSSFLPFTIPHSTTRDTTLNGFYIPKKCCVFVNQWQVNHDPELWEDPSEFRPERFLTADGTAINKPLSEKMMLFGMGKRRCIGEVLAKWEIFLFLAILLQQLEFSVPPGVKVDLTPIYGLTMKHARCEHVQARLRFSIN
Outline: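 Inhibition of CYP1A2 conversion of proluciferin to luciferin, detected by luminescence. Reaction run 1 h at room temperature with NADPH regeneration after brief compound preincubation.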

[11] = target: Voltage-gated inwardly rectifying potassium channel KCNH2 (Homo sapiens) (UniProt Q12809); experiment: Human Ether-a-go-go-Related Gene (hERG) channel small molecule antagonists: fluorescence cell-based qHTS assay (AID 1671200); further: nearly all actives have a fitted effect of over 50% in size; further: potency means the concentration at half of the fitted maximal effect;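 on activity change, negative = inhibition: hERG-expressing U2OS cells given a thallium stimulus after FluxOR II dye loading; series mostly up to about 77 µM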
Chain of Voltage-gated inwardly rectifying potassium channel KCNH2 (Homo sapiens) (Q12809 whole entry, looked up): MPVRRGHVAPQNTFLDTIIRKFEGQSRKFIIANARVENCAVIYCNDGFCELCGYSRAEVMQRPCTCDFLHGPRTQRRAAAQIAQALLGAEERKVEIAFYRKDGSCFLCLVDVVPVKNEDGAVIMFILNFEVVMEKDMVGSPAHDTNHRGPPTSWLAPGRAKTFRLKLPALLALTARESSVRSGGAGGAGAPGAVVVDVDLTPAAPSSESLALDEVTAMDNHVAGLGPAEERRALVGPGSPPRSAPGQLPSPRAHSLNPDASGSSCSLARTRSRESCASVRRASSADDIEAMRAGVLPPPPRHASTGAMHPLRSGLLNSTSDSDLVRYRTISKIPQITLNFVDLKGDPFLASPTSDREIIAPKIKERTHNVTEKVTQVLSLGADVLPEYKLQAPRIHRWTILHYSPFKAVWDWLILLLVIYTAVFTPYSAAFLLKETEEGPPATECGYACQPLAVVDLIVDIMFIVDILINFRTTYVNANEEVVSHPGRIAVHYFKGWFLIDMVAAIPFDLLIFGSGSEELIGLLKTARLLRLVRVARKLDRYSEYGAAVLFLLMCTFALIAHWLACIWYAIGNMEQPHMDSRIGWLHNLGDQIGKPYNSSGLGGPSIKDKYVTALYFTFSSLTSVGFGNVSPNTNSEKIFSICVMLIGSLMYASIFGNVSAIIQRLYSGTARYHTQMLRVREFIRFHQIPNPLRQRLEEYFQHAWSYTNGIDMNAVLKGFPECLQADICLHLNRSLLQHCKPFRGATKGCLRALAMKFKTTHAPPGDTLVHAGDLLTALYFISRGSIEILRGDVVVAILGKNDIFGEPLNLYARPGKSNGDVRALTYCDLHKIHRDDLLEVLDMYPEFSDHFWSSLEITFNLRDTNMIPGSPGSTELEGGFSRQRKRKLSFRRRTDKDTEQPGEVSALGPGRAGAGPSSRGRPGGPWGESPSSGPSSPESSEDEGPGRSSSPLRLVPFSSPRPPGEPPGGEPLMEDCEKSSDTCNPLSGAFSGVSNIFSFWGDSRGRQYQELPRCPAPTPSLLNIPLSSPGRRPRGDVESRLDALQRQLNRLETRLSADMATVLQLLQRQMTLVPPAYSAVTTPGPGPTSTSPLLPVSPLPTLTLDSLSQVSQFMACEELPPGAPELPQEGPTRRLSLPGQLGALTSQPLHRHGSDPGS
Outline: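 Channel function was assessed by thallium flux. Cells seeded the previous day and kept at 37 C took up FluxOR II dye over 1 h in the dark at room temperature, then sat another 10 min before stimulation.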

[12] = target: Cytochrome P450 3A4 (Homo sapiens) (UniProt P08684); experiment: Cytochrome P450 Family 3 Subfamily A Member 4 (CYP3A4) small molecule antagonists: luciferase reporter qHTS assay (AID 1671201); further: nearly all actives have a fitted effect of over 50% in size; further: potency means the concentration at half of the fitted maximal effect; on activity change, negative = inhibition: series mostly up to about 120 µM
Chain of Cytochrome P450 3A4 (Homo sapiens) (P08684 whole entry, looked up): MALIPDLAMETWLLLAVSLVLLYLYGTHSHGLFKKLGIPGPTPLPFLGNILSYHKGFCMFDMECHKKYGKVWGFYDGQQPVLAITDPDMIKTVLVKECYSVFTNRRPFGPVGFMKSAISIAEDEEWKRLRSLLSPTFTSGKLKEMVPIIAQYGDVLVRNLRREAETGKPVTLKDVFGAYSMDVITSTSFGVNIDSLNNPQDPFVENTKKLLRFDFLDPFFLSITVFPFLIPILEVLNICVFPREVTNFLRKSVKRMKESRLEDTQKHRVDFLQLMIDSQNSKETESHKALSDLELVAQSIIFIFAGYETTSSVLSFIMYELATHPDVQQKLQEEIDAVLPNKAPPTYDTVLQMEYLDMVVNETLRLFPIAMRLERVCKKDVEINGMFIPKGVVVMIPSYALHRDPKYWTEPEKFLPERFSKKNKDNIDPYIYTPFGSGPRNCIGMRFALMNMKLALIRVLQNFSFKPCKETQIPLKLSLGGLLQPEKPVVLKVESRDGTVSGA
Outline: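 Compounds in DMSO were pin-transferred onto CYP3A4 enzyme-substrate mix and held 10 min at room temperature. NADPH regenerating solution started the reaction for 1 h; luciferin detection reagent stopped it, and luminescence was read after 20 min.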

[13] = target: Cytochrome P450 2C9 (Homo sapiens) (UniProt P11712); experiment: Cytochrome P450 Family 2 Subfamily C Member 9 (CYP2C9) small molecule antagonists: luciferase reporter qHTS assay (AID 1671198); further: nearly all actives have a fitted effect of over 50% in size; further: potency means the concentration at half of the fitted maximal effect; on activity change, negative = inhibition: series mostly up to about 120 µM
Chain of Cytochrome P450 2C9 (Homo sapiens) (P11712 whole entry, looked up): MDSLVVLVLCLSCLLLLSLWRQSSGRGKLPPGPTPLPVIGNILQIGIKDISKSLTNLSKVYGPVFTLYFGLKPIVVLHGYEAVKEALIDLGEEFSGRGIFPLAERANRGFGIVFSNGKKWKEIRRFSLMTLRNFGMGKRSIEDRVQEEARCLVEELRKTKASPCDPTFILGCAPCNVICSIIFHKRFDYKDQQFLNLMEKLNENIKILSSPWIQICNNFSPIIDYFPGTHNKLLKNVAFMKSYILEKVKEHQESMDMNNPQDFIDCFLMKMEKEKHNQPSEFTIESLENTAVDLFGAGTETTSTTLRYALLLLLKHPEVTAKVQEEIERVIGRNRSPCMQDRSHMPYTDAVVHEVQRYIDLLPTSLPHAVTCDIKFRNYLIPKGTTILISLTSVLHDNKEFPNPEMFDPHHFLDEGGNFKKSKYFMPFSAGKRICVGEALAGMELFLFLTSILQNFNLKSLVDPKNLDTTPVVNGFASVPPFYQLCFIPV
Outline: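 Enzyme-substrate mix preincubated with compound 10 min at room temperature; reaction started with NADPH regeneration solution, 1 h 37C. Luminescent luciferin product read after 20 min detection reagent.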
On the % scale 0 is the no-effect control and ±100 the full control effect.

CCCCCCCCc1ccc(S(=O)(=O)O)cc1
inactive: Potency [1] | Potency [2] | Potency [3] | Potency [4] | outcome [5] | Potency [6] | Potency [7] | Potency [8] | Potency [9] | Potency [10] | Potency [11] | Potency [12]

CC[C@H]1CC[C@H](NCc2cc3c(cc2OC)[C@H]2C[C@H]2C(=O)N3C)[C@H](c2ccccc2)N1
active: Potency [2] 30.6 µM | Potency [4] 24.3 µM | Potency [7] 17.2 µM | Potency [8] 7.1 µM
inactive: Potency [1] | Potency [3] | outcome [5] | Potency [6] | Potency [9] | Potency [11]

O=C1CCCCCCCCCCC(=O)OCCO1
active: Potency [9] 35.6 µM | Potency [10] 22.4 µM | Potency [12] 31.7 µM
inactive: Potency [1] | Potency [2] | Potency [3] | Potency [4] | outcome [5] | Potency [6] | Potency [7] | Potency [8] | Potency [11]

O=C1C=CC(=O)O1
inactive: Potency [1] | Potency [2] | Potency [3] | Potency [4] | outcome [5] | Potency [6] | Potency [7] | Potency [9] | Potency [13] | Potency [10] | Potency [11] | Potency [12]

Cc1ccc(C)c(N)c1
inactive: Potency [1] | Potency [2] | Potency [3] | Potency [4] | outcome [5] | Potency [6] | Potency [7]
active: Potency [8] 20 µM | Potency [9] 7.11 µM | Potency [10] 35.6 µM | Potency [12] 3.56 µM

O=C(O)c1ccccc1Nc1cc(Cl)ccc1C(=O)O
inactive: activation [1] -0.215% [at 11.8 µM] | activity change, negative = cytotoxicity [2] 7.26% [at 19 µM] | caspase activation [3] 0.287% [at 19 µM] | activity change, negative = cytotoxicity [4] 5.08% [at 19 µM] | caspase-3/7 activation [5] 1.36% [at 19 µM] | activity change, negative = cytotoxicity [6] 3.27% [at 19 µM] | activation [7] 5.75% [at 19 µM] | Potency [10] | activity change, negative = inhibition [11] 6.42% [at 15.8 µM] | activity change, negative = inhibition [12] 34.1% [at 23.6 µM]
active: Potency [8] 1.51 µM

CC(C)S
inactive: Potency [1] | Potency [2] | Potency [3] | Potency [4] | outcome [5] | Potency [6] | Potency [7] | Potency [9] | Potency [13] | Potency [10] | Potency [11] | Potency [12]

CC(C)Nc1nc(N)nc(Cl)n1
inactive: Potency [1] | Potency [2] | Potency [3] | Potency [4] | outcome [5] | Potency [6] | Potency [7] | Potency [8] | Potency [9] | Potency [11] | Potency [12]

CC(C)(CO)[C@@H](O)C(=O)NCCC(=O)O
inactive: Potency [1] | Potency [2] | Potency [3] | Potency [4] | outcome [5] | Potency [6] | Potency [7] | Potency [8] | Potency [9] | Potency [12]

ICCc1ccccc1
active: Potency [7] 59.9 µM | Potency [8] 6.95 µM | Potency [9] 78 µM
inactive: Potency [1] | Potency [2] | Potency [3] | Potency [4] | outcome [5] | Potency [6] | Potency [12]

CCC1(C)NC(=O)NC1=O (stereo unspecified)
inactive: Potency [1] | Potency [2] | Potency [3] | Potency [4] | outcome [5] | Potency [6] | Potency [7] | Potency [8] | Potency [9] | Potency [11] | Potency [12]

CCCCCCCCCC/C=C/C#N
inactive: Potency [1] | Potency [2] | Potency [3] | Potency [4] | outcome [5] | Potency [6] | Potency [7] | Potency [8] | Potency [9] | Potency [11] | Potency [12]

CN(C)CCOc1ccccc1Cc1ccccc1
active: Potency [11] 7.56 µM
inactive: Potency [1] | Potency [2] | Potency [3] | Potency [4] | outcome [5] | Potency [6] | Potency [7] | Potency [8] | Potency [12]

CCOC(=O)C1CC(=O)C(=C(O)C2CC2)C(=O)C1 (stereo unspecified)
active: Potency [9] 71 µM
inactive: Potency [1] | Potency [2] | Potency [3] | Potency [4] | outcome [5] | Potency [6] | Potency [7] | Potency [8] | Potency [10] | Potency [11] | Potency [12]

CCCCCCC
inactive: Potency [1] | Potency [2] | Potency [3] | Potency [4] | outcome [5] | Potency [6] | Potency [7] | Potency [8] | Potency [13] | Potency [10] | Potency [12]

COc1cc(C)ccc1C(C)C
inactive: Potency [1] | Potency [2] | Potency [3] | Potency [4] | outcome [5] | Potency [6] | Potency [7] | Potency [8] | Potency [9] | Potency [10] | Potency [11] | Potency [12]

Cc1cc(S(=O)(=O)O)c(N)cc1Cl
inactive: Potency [1] | Potency [2] | Potency [3] | Potency [4] | outcome [5] | Potency [6] | Potency [7] | Potency [10] | Potency [11] | Potency [12]
active: Potency [9] 80.5 µM | Potency [13] 28.6 µM

CC(C)=CCCC(C)CCOC=O (stereo unspecified)
inactive: Potency [1] | Potency [2] | Potency [3] | Potency [4] | outcome [5] | Potency [6] | Potency [7] | Potency [8] | Potency [11]
active: Potency [13] 71 µM | Potency [12] 35.6 µM

Cc1ccc(C=O)s1
inactive: Potency [1] | Potency [2] | Potency [3] | Potency [4] | outcome [5] | Potency [6] | Potency [7] | Potency [8] | Potency [9] | Potency [11] | Potency [12]

CCCCC(CC)COC(=O)COc1cc(Cl)c(Cl)cc1Cl (stereo unspecified)
active: Potency [9] 7.1 µM | Potency [13] 8.94 µM | Potency [10] 15.9 µM | Potency [12] 6.33 µM
inactive: Potency [1] | Potency [2] | Potency [3] | Potency [4] | outcome [5] | Potency [6] | Potency [7] | Potency [11]

CC1(C)C(=O)N(Cl)C(=O)N1Br
inactive: Potency [1] | Potency [2] | Potency [3] | Potency [4] | outcome [5] | Potency [6] | Potency [7] | Potency [8] | Potency [10] | Potency [11]

CC(C)c1ccccc1
inactive: Potency [1] | Potency [2] | Potency [3] | Potency [4] | outcome [5] | Potency [6] | Potency [7] | Potency [8] | Potency [9] | Potency [10] | Potency [11] | Potency [12]
